# Several values for one entry are separate records, joined by “and”; a condition that tells them apart may be missing. Equal values may be shown once.
# Columns and labels:
# Assay type in all cases: functional
# [1] = molecular target: Solute carrier family 2, facilitated glucose transporter member 1 (Homo sapiens) (UniProt P11166); assay: ST_JUDE_LEISH: Cytotoxicity at 2uM final concentration against transgenic Leishmania Mexicana promastigotes LmGLUT1 that are glucose transport deficient and complemented with the human glucose transporter GLUT1. Activity is measured by DNA content using SYBR green in vitro
# [2] = molecular target: Hexose transporter 1 (Plasmodium falciparum) (UniProt O97467); assay: ST_JUDE_LEISH: Cytotoxicity at 2uM final concentration against transgenic Leishmania Mexicana promastigotes LmPfHT that are glucose transport deficient and complemented with the Plasmodium falciparum hexose transporter. Activity is measured by DNA content using SYBR green in vitro
# [3] = molecular target: Glucose transporter (Leishmania mexicana) (UniProt O61059); assay: ST_JUDE_LEISH: Cytotoxicity at 2uM final concentration against transgenic Leishmania Mexicana promastigotes LmGT2 that are glucose transport deficient and complemented with the L. Mexicana glucose transporter 2. Activity is measured by DNA content using SYBR green in vitro
# Chain of Solute carrier family 2, facilitated glucose transporter member 1 (Homo sapiens) (P11166 whole entry): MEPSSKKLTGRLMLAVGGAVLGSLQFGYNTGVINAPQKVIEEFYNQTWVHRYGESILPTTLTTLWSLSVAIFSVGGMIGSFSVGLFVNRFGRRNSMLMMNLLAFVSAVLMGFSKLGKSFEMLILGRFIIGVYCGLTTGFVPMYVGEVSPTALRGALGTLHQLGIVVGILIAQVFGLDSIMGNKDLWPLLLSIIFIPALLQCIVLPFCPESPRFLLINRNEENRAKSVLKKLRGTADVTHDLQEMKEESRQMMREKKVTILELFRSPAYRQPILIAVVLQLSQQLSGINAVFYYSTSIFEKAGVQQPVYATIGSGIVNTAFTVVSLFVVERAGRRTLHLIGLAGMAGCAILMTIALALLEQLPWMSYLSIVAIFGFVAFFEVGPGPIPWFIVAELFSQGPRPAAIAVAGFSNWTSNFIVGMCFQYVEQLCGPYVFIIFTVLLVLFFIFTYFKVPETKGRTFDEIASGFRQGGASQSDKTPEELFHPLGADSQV
Structure (SMILES),inhibition [1],inhibition [2],inhibition [3]
CN1CCN(CCCNCc2ccccc2-c2cccc(CNCc3ccc4c(c3)OCO4)c2)CC1,-1.31%,-0.45%,2.45%
CCN(CC)c1cc(C)c2cc(NC(=O)c3cc(=O)c4ccccc4o3)ccc2n1,6.32%,6.88%,1.71%
O=C(NCCCCN1CCCC2c3ccc(O)cc3CCC21)c1ccc(-c2ccccc2)cc1 (centres undefined),0.24% and 13.2%,1.39% and 1.92%,0.13% and -0.76%
O=C(NCCN1CCCC1)c1cccc(-c2ccc(-c3nc4cc(C(F)(F)F)ccc4[nH]3)cc2)c1,1.29%,0.34%,0.32%
NCC1CCCN1Cc1ccc(-c2ccc(-c3nc4cc(C(F)(F)F)ccc4[nH]3)s2)cc1 (centres undefined),1.42%,-0.28%,-0.19%
Cc1cccc2nc(-c3cccc(-c4cccc(NC(=O)c5c[nH]cn5)c4)c3)[nH]c12,1.5%,0.24%,-1.05%
c1ccc2cc3c(Nc4ccc(N5CCCCCC5)cc4)ccnc3cc2c1,0.03%,0.23%,0.24%
CCCC[C@H](NC(=O)O[C@H](COc1ccc(OCc2ccccc2)cc1)C(C)(C)C)C(=O)C(=O)Nc1cc[nH]n1,3.68%,3.22%,1.64%
CC(C)(C)C(=O)Oc1ccc(CC2NCCc3cc(OC(=O)C(C)(C)C)c(OC(=O)C(C)(C)C)cc32)cc1OC(=O)C(C)(C)C (centres undefined),8.66%,9.32%,7.65%
COc1ccc2nc(C)cc(N/N=C/c3cccc([N+](=O)[O-])c3)c2c1,8.97%,7.38%,7.7%
CCCCCCCCc1c(C)nc(C)c(C#N)c1O,5.8%,6.51%,5.78%
COc1ccc2ncc(F)c(CCN3CCC(CNCc4cccc5c4OCO5)CC3)c2n1,2.01%,1.39%,3.27%
CCCN(Cc1nnc(-c2cccs2)o1)C(=O)C1COc2ccccc2O1 (centres undefined),1.59%,3.17%,1.58%
COc1ccc(NC(=O)[C@H](Cc2ccccc2)Nc2cc(C)nc(NCc3ccccc3C)n2)cc1,4.42%,5.01%,2.59%
Cc1cccc2nc(-c3ccc(-c4cccc(CN5CCC(N)C5)c4)s3)[nH]c12 (centres undefined),9.02%,8.9%,8.23%
CC1CN(c2cnn(Cc3cccc(NC(=O)Nc4cccc(C(F)(F)F)c4)c3)c(=O)c2Cl)CC(C)N1 (centres undefined),10.7%,8.17%,7.73%
CC(C)(CNC(=O)[C@@H]1CCCN(CCOc2ccc(Cl)cc2)C1)c1nc(-c2ccc(Cl)c(O)c2)c(-c2ccncc2)[nH]1,-1.34%,2.16%,0.11%
COc1cc2nc(N3CCC(CNC(=O)c4cc(Br)c(Br)s4)CC3)nc(N)c2cc1OC,9.57%,9.82%,6.92%
Cc1cccc2nc(-c3cccc(-c4cccc(CN5CCN(c6ccncc6)CC5)c4)c3)[nH]c12,1.34%,0.76%,0.37%
Cc1cc(C)c(NC(=O)NC2CCN(CCCCCNC(=O)/C=C/c3ccc(Cl)c(Cl)c3)CC2)c(C)c1,4.35%,2.53%,3.81%
Cc1nc(-c2nc(N3CCC(O)CC3)ncc2-c2ccsc2)sc1C,-1.86%,-1.39%,0.38%
CN(C)CC(=O)N(Cc1ccc(Cl)c(Cl)c1)Cc1csc(-c2ccc(CNCc3ccccc3)cc2)n1,3.28%,0.77%,0.35%
O=C(Nc1ccc(Cl)cc1)c1cc(Cl)ccc1NC(=O)C1CCc2ccccc2O1 (centres undefined),5.48%,2.53%,1.56%

Structure (SMILES),inhibition [1],inhibition [2],inhibition [3]
COc1ccc(CCN(C)CCOc2ccc(NC(=O)c3cc(SC)cc4c(=O)c5ccccc5[nH]c34)cc2)cc1OC,4.06%,3.15%,2.82%
Cc1cc(Cl)c(S(=O)(=O)N(C)c2ccccc2)cc1OCC(=O)NC1CCCCC1,1.65%,1.38%,2.02%
Clc1ccc(Sc2cncnc2N2CCOCC2)cc1,3.31%,1.01%,-0.01%
COc1ccc(NC(=O)CSc2nc(-c3ccccc3Cl)ns2)cc1OC,-0.51%,-0.5%,2.58%
COc1ccc(NC(=O)[C@H](CC(C)C)Nc2cc(C)nc(NCCc3cccs3)n2)cc1,-2.08%,1.29%,-1.58%
Cc1cnc2ccc(NS(=O)(=O)c3ccc4c(Cl)cccc4c3)cc2c1N1CCNCC1,1.16%,1.37%,1.37%
COc1ccc(-c2cccc(NC(=O)c3ccc(Cl)cc3)c2)cc1CN(C)CCN(C)C,3.16%,2.66%,6.97%
COc1cccc2cc(C(=O)N[C@@H](CC(C)C)C(=O)N[C@H](/C=N/NC(=O)N3CCN(C)CC3)CCc3ccccc3)oc12,9.32%,11.9%,8.39%
COc1cccc(CCc2ccc(O)c3c2C[C@H]2C[C@H]4[C@H](N(C)C)C(O)=C(C(N)=O)C(=O)[C@@]4(O)C(O)=C2C3=O)c1,4.53%,4.13%,1.64%
CNCCNCc1ccc(-c2cccc(-c3nc4cc(C(F)(F)F)ccc4[nH]3)c2)cc1,3.52%,0.66%,1.45%
Cc1ccccc1Nc1nc(NCCc2ccccc2)nc2ccccc12,49.2%,37.4%,18.3%
CCOc1cc(C(=O)Nc2ccc3nc(N4CCCCC4)cc(C)c3c2)cc(OCC)c1OCC,4.92%,4.24%,3.07%
Cc1cccc2nc(-c3ccc(-c4cccc(NCc5cn6cccnc6n5)c4)cc3)[nH]c12,2.03%,0.59%,-2.51%
O=C(NC1CC1)c1ccc(N2CCC(Cc3ccccc3)CC2)nc1,3.46%,4.8%,-1.16%
O=C(Nc1cccc(C(F)(F)F)c1)c1ccc(S(=O)(=O)NCC2CCCN2CC2CCCCC2)cc1 (centres undefined),1.8%,3.93%,-0.18%
CN(C)CCNC(=O)c1ccc2c(c1)ncn2-c1cc(OCc2ccccc2C(F)(F)F)c(C(N)=O)s1.CN(C)CCNC(=O)c1ccc2ncn(-c3cc(OCc4ccccc4C(F)(F)F)c(C(N)=O)s3)c2c1,2.32%,1.7%,1.86%
c1cncc(CCNCc2cccc(-c3csc(-c4nc5ccccc5[nH]4)c3)c2)c1,4.04%,4.06%,2.64%
COc1cc(Cn2ccc3c4c(N)nc(N)nc4ccc32)cc(OC)c1OC,86.3%,83.5%,73.1%
COc1ccccc1NC(=O)c1cc(C(=O)c2cc(Cl)ccc2O)cn(-c2ccccc2OC)c1=O,5.19%,5.3%,4.07%
CCc1cn2c3c(cc(C(=O)N[C@@H](Cc4cc(F)cc(F)c4)[C@H](O)CNC4CCCCC4)cc13)N(C)S(=O)(=O)CC2,0.79%,0.2%,-2.62%
CC[C@@H]([C@@H](Cc1cc2ccccc2s1)C(=O)N[C@@H](CCCCNC(=O)OCc1ccccc1)C(=O)Nc1ccccn1)N(O)C=O,5.52%,4.31%,3.75%
c1ccc(CCNc2ccnc(Nc3ccc4[nH]nnc4c3)n2)cc1,14.1%,13.9%,10.8%
CC(Cc1ccc(OCc2ccccc2)cc1)Nc1nc(O)c2ccccc2n1 (centres undefined),2.96%,1.33%,3.22%

Structure (SMILES),inhibition [1],inhibition [2],inhibition [3]
O=C(OCC1CCN(Cc2ccccc2)C1)c1ccc(Cl)cc1 (centres undefined),0.47%,1.6%,2.14%
NCCNc1ccc([N+](=O)[O-])cc1C(=O)Nc1cccc(C(F)(F)F)c1,3.02%,3.19%,3.98%
OCc1c(Cl)cc(Cl)cc1CNCCCNc1nc2ccccc2[nH]1,5.72%,6.27%,1.01%
COC(=O)[C@@H](NC(=O)[C@H](Cc1ccc(OC)c(OC)c1)Nc1ccc(C#N)c2ccccc12)c1ccc(O)cc1,10.1%,16.6%,6.41%
Cc1ccc(Oc2ccc(CNc3nc(Nc4cccc(F)c4)nc(Nc4cccc(F)c4)n3)cc2)cc1,8.54%,8.04%,4.75%
COc1ccc([N+](=O)[O-])cc1N(Cc1ccccc1-c1ccccc1)S(=O)(=O)c1ccc(C(F)(F)F)cc1,3.87%,5.68%,2.13%
CCOC(=O)c1cc(C(=O)NCCCCN2CCC(c3cn(C)c4ccccc34)CC2)ccc1-c1ccc(C(F)(F)F)cc1,2.37%,2.2%,1.11%
C[C@H](NC(=O)[C@H](Cc1ccccc1)NC(=O)OC(C)(C)C)C(=O)N[C@@H](CC1CCCCC1)C(O)CN (some centres undefined),-1.66%,0.84%,-1.53%
Cc1ccc2c(=NN=Cc3cccc(F)c3)cc(C)[nH]c2c1,7.16%,7.52%,6.18%
Cc1cccn2c(=O)c3cc(C(=O)NC(C)c4ccccc4)c(=N)n(CCN4CCOCC4)c3nc12 (centres undefined),3.65%,1.65%,-1.52%
Fc1ccc(C=NN=c2cc[nH]c3ccc(C(F)(F)F)cc23)cc1,6.39%,6.15%,5.46%
O=C(Nc1ccc2c(c1)CCN2C1CCN(Cc2cc(F)cc(F)c2F)C1)c1ccco1 (centres undefined),1.75%,2.07%,3.47%
Cc1cccc2nc(-c3ccc(-c4cccc(NC(=O)Nc5ccc(Cl)cc5)c4)s3)[nH]c12,3.96%,3.55%,3.01%
CC(=O)Nc1ccc(C(=O)Nc2ccc(-c3cccc(-c4nc5cccc(C)c5[nH]4)c3)cc2)cn1,-3.82%,-0.04%,-3.28%
CC(C)(C)OC(=O)c1c(NC(=O)/C=C/c2ccc(O)c(O)c2)sc2c1CCCC2,-1.88%,-1.04%,-0.95%
Cc1cc(CNC(=O)c2ccc(-c3ccc(-c4nc5cc(C(F)(F)F)ccc5[nH]4)s3)cc2)on1,4.04%,3.31%,1.12%
Fc1cccc(Nc2nc(NCc3ccc(OCc4ccccc4)cc3)nc(Nc3cccc(F)c3)n2)c1,11.8%,9.09%,8.22%
Cc1noc(C)c1C(=O)N1CCCC(c2[nH]c3c(C)cccc3c2-c2ccncc2)C1 (centres undefined),2.42%,3%,2%
O=C(Nc1ccc(OC2CCN(Cc3ccccc3)CC2)c(Cl)c1)c1ccsc1,2.2%,2.35%,2.24%
CC(C)c1ccc(NC(=O)N[C@H]2CCN(CCCCCNC(=O)/C=C/c3ccc(Cl)c(Cl)c3)C2)cc1,2.04%,-3.46%,2.9%
Cc1cc(N(C)CCCN2CCCCC2)nc(Nc2ccc(Cl)cc2)n1,0.51%,2.38%,2.88%
O=C(NCc1ccccc1)c1ccc(C(=O)NCC2CNCCO2)cc1 (centres undefined),5.08%,6.24%,9.54%
